Source: PubChem BioAssay (National Center for Advancing Translational Sciences (NCATS))
The full list was thinned out, with hits kept by preference.
Pf Dd2 inh = blocks in vitro growth of P. falciparum Dd2; Potency, µM (series often up to 28.9 µM), for the others: top-dose activity, negative = inhibition, hits mostly inhibitors; 120,000 tested, 4.3% active; P. falciparum Dd2 growth, SYBR Green, 72 h; active = well fitted inhibition curve with a large enough effect;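 note: plate controls were DMSO vehicle for no effect and reference drug for full effect; nearly all actives have a fitted effect of over 65% in size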
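Readout: SYBR Green fluorescence, 485 nm excitation, 535 nm emission, after ~16 h lysis at 37C. Before that, Dd2-infected red cells (2.5% hematocrit) grew 72 h with compound, 29 uM top final concentration.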
The depositor's hits bear a star; [ ] = dose if it differs, or a comment. Potency is the fitted concentration of half-maximal effect.

`CCOc1ccc(NC(=O)c2c(NCc3sccc3C)sc3c2CCCCC3)cc1` gave Pf Dd2 inh 11µM*.
For CCc1noc(-c2cn(C3CCN(C(=O)c4ccc(OC(F)(F)F)cc4)C3)nn2)n1 (configuration not stated) the results were Pf Dd2 inh inactive.
`CCC(=O)N1CCc2cc(Br)cc(S(=O)(=O)CCC(=O)Nc3ccc(C)c(F)c3)c21` gave Pf Dd2 inh 5µM*.
For O=C(c1ccccn1)N1CCC2(CC1)CC(Cc1ccccc1)CCO2 (configuration not stated) the results were Pf Dd2 inh -8%.
`CCOC(=O)N1CCc2c(sc3c2c(=O)n(-c2ccc(CC)cc2)c(=O)n3Cc2cccc(Cl)c2)C1` gave Pf Dd2 inh -26%.
`OCc1n[nH]c2c1CN(Cc1cccc(OCC(O)CN3CCOCC3)c1)CC2` (configuration not stated) gave Pf Dd2 inh -9%.
For O=C(N[C@H]1CO[C@H]2[C@@H]1OC[C@@H]2n1nnnc1Oc1cccc(N2CCOCC2)c1)N1CCOCC1 the results were Pf Dd2 inh -6%.
For O=C(NCc1nnc2ccc(-c3ccccc3)nn12)c1ccco1 the results were Pf Dd2 inh -10%.
Screening COc1ccc(CCC(=O)N2C[C@@H](C(N)=O)[C@H](c3nc(C)no3)C2)cc1OC returned Pf Dd2 inh 19%.
Screening Cn1cc([C@@H](NC(=O)c2cccc3c2NCCC3)C2CC(O)C2)cn1 (some centres not stated) returned Pf Dd2 inh 2%.
For Cc1cc(C)n(CCC(=O)N2CCC(N3C[C@H](O)C[C@H]3C(=O)NC3CCCCC3)CC2)n1 the results were Pf Dd2 inh -24%.
Screening COCCOC1CCOC2(CCN(C(=O)NCc3ccccc3)CC2)C1 (configuration not stated) returned Pf Dd2 inh -5%.
For COc1ccc([S+](=O)([O-])N2CCC3(CC2)OCCN(c2ccc(F)cc2)C3=O)cc1 the results were Pf Dd2 inh -7%[44.1 µM].
`C#CCN(C)C(=O)C[C@@H]1c2nc(-c3cccnc3)sc2C[C@@H]2[C@](C)(CO)[C@H](O)CC[C@]21C` gave Pf Dd2 inh -19%.
`Nc1nc2c(s1)C(c1cccc(F)c1)CC(=O)N2` (configuration not stated) gave Pf Dd2 inh -16%.
COc1cccc(Nc2ncc3c(n2)C(C)(C(=O)NCCN2CCOCC2)CC3)c1 (configuration not stated) was read as Pf Dd2 inh inactive.
`Cc1ccccc1C(=O)Nc1sc2c(c1C(=O)O)CCC(C(C)(C)C)C2` (configuration not stated) gave Pf Dd2 inh -27%.
`Clc1ccccc1C1(c2ccnc(C3CCCC3)n2)CCNCC1` gave Pf Dd2 inh 4µM*.
CCOc1ccc2c(c1)c(=O)c(C(=O)c1ccccc1)cn2Cc1ccccc1 was read as Pf Dd2 inh -5%.
`COC(=O)c1c(NC(=O)COc2cccc(C(F)(F)F)c2)sc2c1CCCC2` gave Pf Dd2 inh 77%.
For CC1(c2ccccc2)N(Cc2cccnc2)C(=O)OC12CCN(Cc1ccccc1Cl)CC2 (configuration not stated) the results were Pf Dd2 inh -9%.
`CN(C)C[C@@H]1CN(c2ncccn2)C[C@H]1NC(=O)CCn1cccn1` gave Pf Dd2 inh 19%.
`CC(C)=CCn1c(-c2cc(C)oc2C)cn2cc(C(=O)N3CCCC3C)nc2c1=O` (configuration not stated) gave Pf Dd2 inh 8.9µM*.
CC(=O)Oc1c(-c2ccc(NC(=O)c3ccco3)cc2)c(C2CC2)nn1-c1cccc(C)c1 was read as Pf Dd2 inh -18%.
For O=C(O)CCc1ccnc(N2CCCC2)c1 the results were Pf Dd2 inh 7%.
Screening CN(Cc1ccc(F)cc1)Cc1ccccc1C(F)(F)F returned Pf Dd2 inh -26%[44.1 µM].
CC(C)(C)CC(=O)N[C@H]1C[C@@H](Cc2cc(COc3ccccc3)on2)C1(C)C was read as Pf Dd2 inh inactive.
For CC(C)(O)CCc1cccc(C(=O)NC2CCN(S(C)(=O)=O)CC2)c1 the results were Pf Dd2 inh 5%.
`O=c1[nH]c(C2CCCN(CC3CC3)C2)nn1-c1ccccc1` (configuration not stated) gave Pf Dd2 inh inactive.
For COc1ccc(OCC(=O)Nc2c(C(=O)N3CCN(c4ccccc4)CC3)oc3ccccc23)cc1 the results were Pf Dd2 inh 11µM*.
Screening Cc1cccc2c(C3CCN(C(=O)c4c(Cl)cc(Cl)cc4Cl)CC3)c[nH]c12 returned Pf Dd2 inh -17%.
For O=C(Nc1ccccc1)N1CCCCC1c1nc(-c2cnccn2)n[nH]1 (configuration not stated) the results were Pf Dd2 inh -10%.
For CC(C)NC(=O)N[C@H]1CCN2C(=O)c3cc(/C=C/c4ccccc4)ccc3NC(=O)[C@H]12 the results were Pf Dd2 inh inactive.
For Cc1ccc2nc(-c3c[nH]c4ccccc34)c(Nc3ccccc3C)n2c1 the results were Pf Dd2 inh -24%.
CCn1c(CO)nnc1C1CC(NC(=O)Cc2c(C)[nH]c(=O)[nH]c2=O)C1 (configuration not stated) was read as Pf Dd2 inh 1%.
Screening COc1ccc(C(=O)NC2CC2)c(OC2CCN(Cc3cccc(SC)c3)CC2)c1 returned Pf Dd2 inh -15%.
For O=C(C1CCC1)N1CCC(c2noc(-c3cnccn3)n2)C1 (configuration not stated) the results were Pf Dd2 inh inactive[5.79 µM].
For CC(c1n[nH]c(=O)n1CCc1ccccc1F)n1cccn1 (configuration not stated) the results were Pf Dd2 inh 8%.
Screening COCCCN1CC2(CCC1=O)CCN(Cc1nonc1C)CC2 returned Pf Dd2 inh -1%.
O=C(CCCc1nc(-c2ccccc2)no1)Nc1cc(C(F)(F)F)cc(C(F)(F)F)c1 was read as Pf Dd2 inh -9%.
Screening C1CCC2(CC1)C(OCC1CC1)CN2C1CCNCC1 (configuration not stated) returned Pf Dd2 inh 4µM*.
For COc1ccc(NC(=O)c2cnn(-c3ccc(F)cc3F)c2C2CCN(C(=O)OC(C)(C)C)CC2)cc1Cl the results were Pf Dd2 inh 7.9µM*.
For COc1ccccc1OCCNC(=O)CCC[C@H]1NC[C@@H]2C[C@H]1CN(Cc1ccccc1)C2 the results were Pf Dd2 inh -31%.
Screening Cc1ccc(-n2nc(CC(N)=O)nc2CCn2ccc(=O)[nH]c2=O)c(C)c1 returned Pf Dd2 inh 1%.
For Cc1ccc(SC2CCN(Cc3nc(CCc4ccccc4)no3)CC2)cc1 the results were Pf Dd2 inh -16%.
Cc1ccc(Nc2ncc(C(=O)N3CCN(c4cccc(Cl)c4)CC3)c3ccccc23)cc1Cl was read as Pf Dd2 inh inactive.
Screening O=C(c1ccc(Oc2ccc(CN3CCCC3)cc2F)nc1)N1CCCCC1 returned Pf Dd2 inh 7.1µM*.
For Cn1nccc1C(=O)NCC1Cn2cccc2CN1Cc1ccccc1 (configuration not stated) the results were Pf Dd2 inh -8%.
Screening O=C(c1nc(-c2cccc(C(F)(F)F)c2)c2cnccn12)N1CCOCC1 returned Pf Dd2 inh -4%.
For CC1=C[C@@H](CNC(=O)C(C)C)[C@H](C(C)C)C[C@H]1Cc1nc2ncccc2[nH]1 the results were Pf Dd2 inh -3%[44.1 µM].
Screening Cc1ccc(CNC(=O)c2cccn2-c2nnc(N3CCCC3)s2)cc1 returned Pf Dd2 inh inactive.
`COc1ccc(-c2nc(CSCC(=O)N3CCN(c4ccccc4)CC3)c(C)o2)cc1` gave Pf Dd2 inh 7.1µM*.
`O=C(NCC1CCCN(C(=O)N2CCCC2)C1)c1ccc(-c2ccccc2)cc1` (configuration not stated) gave Pf Dd2 inh -11%.
